# Experimental data reported in PubChem BioAssay (NCI).
# The panel holds about 79,000 compounds, 15% with a hit somewhere; the sample as a whole holds those more often. Unmarked numbers belong to inactive results. The source made the active and inactive calls. Rule as the data show it: active = growth inhibition above about 70%; inactive = the rest.
# Key:
# [1] = NCI Yeast Anticancer Drug Screen. Data for the rad50 strain (AID 155);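 also: 0% = growth of vehicle-only cultures of the same strain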; conditions: S. cerevisiae rad50 strain growth inhibition; at 50.0 µM; hits give high values
# How it was run: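 Relative growth inhibition (compound vs vehicle) was measured in yeast with a defined repair-gene alteration.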
# [2] = NCI Yeast Anticancer Drug Screen. Data for the mec2-1 strain (AID 157); conditions: S. cerevisiae mec2-1 strain, at 50.0 µM, hits give high values
# How it was run: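 Readout is yeast growth inhibition, normalised to vehicle-treated controls, in the mec2-1 strain exposed to compound.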
# [3] = NCI Yeast Anticancer Drug Screen. Data for the sgs1 mgt1 strain (AID 161);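 also: 0% = growth of cultures given vehicle only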; conditions: S. cerevisiae sgs1 mgt1 strain, at 50.0 µM, hits give high values
# How it was run: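 Growth of a repair-deficient yeast mutant was monitored after compound treatment and expressed as inhibition relative to vehicle-treated cultures.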
# [4] = NCI Yeast Anticancer Drug Screen. Data for the cln2 rad14 strain (AID 165);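 also: 0% = growth equal to vehicle treated cultures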; conditions: S. cerevisiae cln2 rad14 strain, at 50.0 µM, hits give high values
# How it was run: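 Relative to vehicle controls, growth inhibition of compound-treated cln2 rad14 yeast was recorded.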
# [5] = NCI Yeast Anticancer Drug Screen. Data for the bub3 strain (AID 167); conditions: S. cerevisiae bub3 mutant strain, at 50.0 µM, hits give high values
# How it was run: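 Screening used yeast with an engineered genetic alteration affecting cell cycle control. Compound-exposed cultures were compared with vehicle cultures, and reduced growth was taken as inhibition.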
# [6] = NCI Yeast Anticancer Drug Screen. Data for the mlh1 rad18 strain (AID 175); conditions: S. cerevisiae mlh1 rad18 strain growth inhibition; at 50.0 µM; hits give high values
# How it was run: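 Test agents were incubated with a yeast strain of defined genotype (DNA damage repair defect). Inhibition of growth was derived by comparison with vehicle-exposed cultures.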
Structure (SMILES),growth inhibition [1] [%],growth inhibition [2] [%],growth inhibition [3] [%],growth inhibition [4] [%],growth inhibition [5] [%],growth inhibition [6]
COc1ccc([N+](=O)[O-])cc1N=NN(C)C,-1.9,-11.7,-10.8,-6.3,-5.8,-8.45%
CC(N)C(c1ccccc1)c1ccccc1 (stereo unspecified),19.5,15.8,7.15,11.3,33.6,19.4%
O=C(/C=C/c1ccc2c(c1)OCO2)NCc1ccco1,53.5,8.7,-19.6,-5.8,-14.4,-34.9%
O=C(NC(Cc1ccc(O)cc1)C(=O)O)SCc1ccccc1 (stereo unspecified),-25.6,21,22.9,-52.5,22.9,-12%
CS(=O)(=O)CC(=O)c1ccc(O)cc1O,4.55,3.55,-0.6,-43.2,-13.1,-7%
CNCCC(=O)c1ccccc1,-20.9,-14.3,-14.4,-64.8,-17.6,2.25%
CS(=O)(=O)O[C@H]1[C@H](O)c2ccccc2[C@@H]1N=[N+]=[N-],13.5,3.95,-2.05,-3,-10.2,-51.4%
Cc1ccc(NC(=O)C2c3ccccc3-c3ccccc32)cc1,39.4,16.6,16.9,-8.35,10.9,21.1%
COc1cccc(C(C#N)c2cnc3ccccc3n2)c1 (stereo unspecified),27.4,14.6,10.1,33.2,37.1,27.4%
CC(=O)OCC1OC(N=[N+]=[N-])C(OC(C)=O)C(OC(C)=O)C1OC1OC(COC(C)=O)C(OC(C)=O)C(OC(C)=O)C1OC(C)=O (stereo unspecified),-19.1,-29.9,-16.2,-0.35,5.55,-17.1%
O=C(O)COc1ccc(C(=O)/C(SS/C(C(=O)c2ccc(OCC(=O)O)c(Cl)c2Cl)=C2\C=C(c3ccc(F)cc3)SS2)=C2/C=C(c3ccc(F)cc3)SS2)c(Cl)c1Cl,-35,-28.4,-14.2,1.8,-22.3,83.7% (active)
C[C@H]1CC[C@@H](C(C)(C)O)CC2=C1CC[C@@H]2C,-0.2,-44.4,-13.2,0.15,-10.6,-26.4%
CCC(=O)c1ccccc1C#N,8.5,-3.25,1.6,-4.3,0.1,-1.45%
N/N=C(/Cc1ccccc1)NNO,30.4,13.8,27.1,22.4,12.8,22.2%
Cc1ccc2nc(C)cn2c1,-0.05,7.7,-1.15,14.3,10.7,2.3%
CO[C@@]12C[C@@H](C)C3=CCC(C)=C3CC1=C(C)C(=O)O2,8.9,-4.05,16.6,2.9,26.4,-68.3%
O=NN(CCCl)C(=O)N[C@H]1CCC[C@@H](O)C1,5.85,-3.35,-6.2,-42.9,-15.2,6%
COc1ccc(-n2c(C)nc3c(cnn3CN3CCCCC3)c2=O)cc1,4,-0.95,-1.25,-4.05,8.75,13.5%
NC(=O)N/N=C1/C=C2CCCCC2CC1 (stereo unspecified),6.8,0.35,-1,10.8,-16.4,10.2%
O=[N+]([O-])c1ccc(Oc2ccc(S(=O)(=O)O)cc2)cc1,13.8,6.5,-4.35,7.4,6.6,2.5%
Cn1c(N)c(NC(=S)NCC2CCCCC2)c(=O)n(C)c1=O,-2.8,-5,-1.2,-9.6,-3.6,1.5%

Structure (SMILES),growth inhibition [1] [%],growth inhibition [2] [%],growth inhibition [3] [%],growth inhibition [4] [%],growth inhibition [5] [%],growth inhibition [6]
Cc1nc([N+](=O)[O-])cn1CC(Cl)Cn1cc([N+](=O)[O-])nc1C,-4.65,-12.4,-18.7,9.7,-25.1,14.2%
CSc1nnn(C(C)(C)C)n1,5.35,6,-3.5,-15.9,-8.75,8.8%
COc1ccc(N2C(=O)CC(c3c[nH]c4ccccc34)C2=O)cc1 (stereo unspecified),-29.2,-37.1,1.05,6.9,13.8,-22.2%
c1cc2c3c(cccc3c1)N=S=N2,25.4,-7.45,10.1,-62.6,20.9,12.2%
CC(C)=CC(=O)n1nc2c(c1CC(C)C)C(=O)C(Nc1ccccc1)=CC2=O,35.1,3.25,21,24.8,1.3,27.4%
CC1(C)COC2(CC(C)(C)OC2(C)C)OC1,-1.45,0.8,-6,-40.8,-7.25,14.8%
CC(C)OC1(c2ccccc2)OC(c2ccccc2)=CC1=O (stereo unspecified),5.35,-17.1,-12.1,-7.4,14.1,-0.8%
CCCN(CCCC(NC(C)=O)C(=O)NCc1ccccc1)C(=O)N(C)N=O (stereo unspecified),-21.1,-24.8,-4.25,19.9,-14.8,-11.9%
C[C@@]12CCC(=O)C=C1CC[C@H]1C2C(=O)C[C@]2(C)C1CC[C@@]2(O)C(=O)COC(=O)CCC(=O)O (stereo partly specified),0.1,10.3,-19.8,4.45,6.95,0.25%
C=CCC1(CO)CCCCC1O (stereo unspecified),1.6,1.5,16.4,-73.4,10.3,3.2%
N#CC(C(=O)O)C(c1cccc2ccccc12)c1cccc2ccc3ccccc3c12 (stereo unspecified),51,-2.3,27.1,-4.35,7.05,13.8%
C=C(C)C1Cc2cc(C(C)=O)ccc2O1 (stereo unspecified),12.7,-11.7,9.55,5.8,-4,-59.2%
CCOC(=O)C(Cc1ccc(Cl)cc1)(Cc1ccc(Cl)cc1)C(=O)OCC,0.75,-30.4,-18,6.15,-15.8,-10.7%
OCC(O)c1ccccn1 (stereo unspecified),5.5,-18.8,6.65,-1.45,2.55,6.2%
N#CC[N+]1(Cc2ccccn2)CCCC1,-4.5,-2.05,-13.8,6.4,-2.5,-7.8%
COC(=O)c1cc(C)cc(N(c2ccccc2[N+](=O)[O-])S(=O)(=O)c2ccc(C)cc2)c1C,15.9,-9.35,-25.3,1.2,-10.3,-9%
CCC(Cc1ccccc1)C1=NC(C)(C)CC(C)O1 (stereo unspecified),1.2,3.95,-5.25,-20.6,-1.4,25.4%
CCOC(=O)c1cc(/C=C/C(C)=C/C(=O)OC)oc1C,6.85,1.4,-0.45,-13.3,5.4,1.25%
C=CCSC(C)=O,-3.4,-0.05,13.9,7.6,-7.8,-6.8%
NC(=O)C12C3C4C1C1C2C3C41C(N)=O (stereo unspecified),29.1,12.4,-1.7,16.5,-5.8,20.6%
